Bioassay records deposited in PubChem BioAssay by National Center for Advancing Translational Sciences (NCATS).
This is a sample that favours compounds with a hit; in the whole collection about 2.5% have one here.
aSyn yeast inh: alpha-synuclein toxicity inhibition in yeast | hit rate 0.14% among 370,000 | Yeast expressing alpha-synuclein, growth rescue, BacTiter-Glo, 24 h | Potency, µM (doses to about 46.1 µM), for the others: at the top dose growth rescue (activation), most hits filed as activators; also: potency is read from the fitted curve at half-maximal effect; % of control where 0% means no effect; nearly all actives have a fitted effect of over 65% in size
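Galactose-induced alpha-syn yeast (OD600=0.02, raffinose-pregrown) + pinned cpd, 24 hr, 30 deg C; growth by BacTiter-Glo luminescence. Growth restoration scores as activation.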
CCT modulator: cytosolic chaperonin activity modulation. purified chaperonin ATPase assay, HTRF ADP detection, 30 min. activity change, % (test concentration not listed), hits read low. hit rate 0.3% among 360,000. AID 651819; in the data active = activity change below about -30%; also: % is scaled to controls: 0 for no effect and ±100 for the full control effect
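Enzyme 40 or 20 nM (batch-dependent) in Tris pH 7.4/KCl/MgCl2/DTT; cpd 76 uM single point; ATP 10 uM; 30 min 37 °C; Transcreener ADP HTRF detection, 30 min RT; ratio 665/615.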
pAkt inh: blocks phosphorylation of Akt. Neuro2A IGF-stimulated pAkt S473 HTRF, 20 min; active compounds read low. activity change, % for hits at 50 µM. hit rate 0.32% among 360,000. AID 651550; in the data active = activity change below about -80%; inconclusive = mostly about -51% to -80%; also: % is scaled to controls: 0 for no effect and ±100 for the full control effect
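Single-point screen (50 µM final compound) in Neuro2A cells stimulated 20 min with 6 nM IGF at 37 deg C. After lysis, Ser473-phosphorylated Akt read by HTRF (ex 330 nm, em 615/665 nm) as the 665/615 ratio.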
TDP-43 yeast inh: rescues yeast growth from TDP-43 toxicity; TDP-43 expressing yeast growth rescue, BacTiter-Glo, 24 h; hit rate 1.8% among 410,000; Potency, µM (top dose mostly 46.1 µM), without a hit: at the highest dose growth rescue (activation), usual class: activators; also: potency is read from the fitted curve at half-maximal effect; % of control where 0% means no effect; nearly all actives have a fitted effect of over 50% in size
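Cell-based yeast growth screen: TDP-43 expression induced in galactose, inoculum OD600=0.02 after raffinose pregrowth to mid-log. Read-out BacTiter-Glo luminescence at 24 hr, 30 deg C; inhibition of toxicity seen as signal increase.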
Apoferritin bind: binds horse apoferritin like a general anesthetic; P02791; apoferritin/1-aminoanthracene competitive binding, fluorescence; Potency, µM (doses to about 77.5 µM), for inactives: top-dose activity change, negative = displacement, most hits filed as inhibitors; hit rate 0.074% among 350,000; also: potency is read from the fitted curve at half-maximal effect; % is scaled to controls: 0 for no effect and ±100 for the full control effect; nearly all actives have a fitted effect of over 20% in size
Target sequence (P02791 2-175 limits assumed): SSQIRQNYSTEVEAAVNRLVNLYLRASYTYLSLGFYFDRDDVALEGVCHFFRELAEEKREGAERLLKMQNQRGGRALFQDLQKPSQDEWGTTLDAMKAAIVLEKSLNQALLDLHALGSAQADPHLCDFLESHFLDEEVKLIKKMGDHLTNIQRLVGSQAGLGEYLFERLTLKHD
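Horse-spleen apoferritin (10 uM) in 50% saturated 1-aminoanthracene in PBS was incubated 10 min at room temperature with compound. Fluorescence (ex 380, em 535 nm) was normalized to free and bound 1-AMA, with concentration-response fitted by a four-parameter Hill equation.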
Mito fusion act: inhibitors of mitochondrial division or activators of mitochondrial fusion. S. cerevisiae fusion-defective mutant growth rescue, CellTiterGlo 48 h. Potency, µM (series often up to 46.1 µM), without a hit: at the highest dose growth rescue (activation), most hits filed as activators. hit rate 0.23% among 320,000. AID 485298; also: potency is read from the fitted curve at half-maximal effect; % of control where 0% means no effect; nearly all actives have a fitted effect of over 45% in size
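Read-out: ATP-based luminescence (CellTiterGlo, 10 min ambient) reporting growth of fusion-defective ts yeast after 48 hours at 37C on glycerol/ethanol YPEG medium in the presence of compound.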
The depositor's hits bear a star; ! = not confirmed by another sample; [ ] = dose if it differs, or a comment. Unless noted, calls follow the shape of the dose curve; as a rule, active = well fitted curve in the direction sought with a large enough effect; inconclusive = small, poorly fitted or top-dose-only effect, or another doubt; inactive = no such curve, though single readings can be large; an effect the other way counts as inactive or inconclusive.

Screening Cc1ccc(S(=O)(=O)N2CCN(c3nc(-c4ccncc4)nc4ccccc34)CC2)cc1 returned aSyn yeast inh 0%.
Cc1ccccc1OCC(=O)Nc1ccc2[nH]ncc2c1 was read as aSyn yeast inh 9%, CCT modulator -7, pAkt inh inactive, TDP-43 yeast inh 13µM*, Apoferritin bind -10% and Mito fusion act 1%.
For CC(C)(C)NS(=O)(=O)c1ccc(C(=O)Nc2ccc3c(c2)OCO3)cc1 the results were aSyn yeast inh -1%, CCT modulator -3, pAkt inh inactive, TDP-43 yeast inh -2%, Apoferritin bind -4% and Mito fusion act 35µM*.
`OCCCNc1nc(-c2ccc(Cl)cc2)nnc1-c1ccc(Br)cc1` gave aSyn yeast inh -9%, CCT modulator -9, pAkt inh inactive, TDP-43 yeast inh 16%, Apoferritin bind -3% and Mito fusion act 13µM*.
Screening Cc1cccc(NC(=O)Cc2coc3ccc4ccccc4c23)n1 returned aSyn yeast inh -16%, CCT modulator -3, pAkt inh inactive, TDP-43 yeast inh 11µM*, Apoferritin bind -12% and Mito fusion act 26%.
CCCSc1nc2c(c(=O)n1CC)SC(C)C2 (centres undefined) was read as aSyn yeast inh -10%, CCT modulator -1, pAkt inh inactive, TDP-43 yeast inh 22µM*, Apoferritin bind -8% and Mito fusion act 3%.
`C[C@@H](C(=O)N[C@@H](CO)Cc1ccccc1)[C@H]1C[C@]1(C)[C@H](NC(=O)OCc1ccccc1)c1ccccc1` gave Apoferritin bind -15%.
For CCOC(=O)CSc1nnc(NC(=O)c2ccco2)s1 the results were aSyn yeast inh 0%, CCT modulator -2, pAkt inh inactive, TDP-43 yeast inh 0%, Apoferritin bind 37% and Mito fusion act inconclusive.
C#CCNC(=O)C[C@@H]1C[C@@]2(C(=O)OCC)CCCC=C2N(CCCCCCCC)C1=O was read as aSyn yeast inh inconclusive, CCT modulator -1, pAkt inh inactive and TDP-43 yeast inh 13µM*.
`c1ccc(C2Nc3ccccc3C3OCCCC23)cc1` (centres undefined) gave aSyn yeast inh -34%, CCT modulator 2, pAkt inh inactive, TDP-43 yeast inh 11µM*, Apoferritin bind -16% and Mito fusion act -11%.
For O[N+]1=CC=CCC1=S.On1ccccc1=S.[Zn] the results were Apoferritin bind 3%.
COc1cccc(C2=CC(c3ccc(C)cc3)n3ncnc3N2)c1 (centres undefined) was read as Apoferritin bind 817% and Mito fusion act -21%.
Screening CCOC(=O)/C=C/c1cnn(-c2ccccc2)c1 returned aSyn yeast inh 0%, CCT modulator 2, pAkt inh inactive, TDP-43 yeast inh 13%, Apoferritin bind -18% and Mito fusion act 4%.
Screening Cc1cc(Nc2ccccc2)nn1C(=O)c1ccccc1 returned aSyn yeast inh -34%, CCT modulator -1, pAkt inh inactive, TDP-43 yeast inh 18%, Apoferritin bind inconclusive and Mito fusion act -3%.
Screening Cc1cc(Cl)ccc1-c1nc(NCc2ccccc2)nc2ccsc12 returned aSyn yeast inh 24%, CCT modulator -2, pAkt inh inactive and TDP-43 yeast inh inconclusive.
`COc1ccc2nc3c(cc2c1)c(NC(=O)c1cccs1)nn3CC(C)C` gave aSyn yeast inh 2%, CCT modulator -5, pAkt inh inactive, TDP-43 yeast inh 25µM*, Apoferritin bind 4% and Mito fusion act 5%.
Screening CCOC(=O)Nc1cccc(OCC(=O)Nc2ccccc2OC)c1 returned aSyn yeast inh -7%, CCT modulator 0, pAkt inh inactive, TDP-43 yeast inh 16µM*, Apoferritin bind -21% and Mito fusion act -4%.
For CCNC(=O)c1ccc2nc(-c3ccccc3)c(-c3ccccc3)nc2c1 the results were aSyn yeast inh -14%.
`CN(C(=O)C1CCCN(c2ncnc3c2nc2n3CCCCC2)C1)c1cccc(Cl)c1` (centres undefined) gave aSyn yeast inh 0%, CCT modulator 2, pAkt inh inactive, TDP-43 yeast inh 16µM*, Apoferritin bind -23% and Mito fusion act 8%.
Screening Cc1ccccc1-c1nc(-c2cccnc2)no1 returned aSyn yeast inh 0%, CCT modulator 0, pAkt inh inactive, TDP-43 yeast inh 14µM*, Apoferritin bind -9% and Mito fusion act 1%.
Screening CCOC(=O)C1CCN(CC(C)(C)NS(=O)(=O)c2ccc(C)cc2)CC1 returned aSyn yeast inh 9%, CCT modulator 0, pAkt inh inactive, TDP-43 yeast inh -14%, Apoferritin bind -4% and Mito fusion act 3.5µM*.
CCCCS(=O)c1c(O)c2ccccc2[nH]c1=O (centres undefined) was read as aSyn yeast inh 17%, CCT modulator -2, pAkt inh inactive, TDP-43 yeast inh 11µM*, Apoferritin bind -10% and Mito fusion act 0%.
`CCOC(=O)c1ccccc1NC(=O)N1CCN2CCCCC2C1` (centres undefined) gave TDP-43 yeast inh 16% and Apoferritin bind 118%.
Screening CCCCn1c(CN2CCN(C)CC2)nc2ccccc21 returned aSyn yeast inh -2%, CCT modulator 1, pAkt inh -116%*, TDP-43 yeast inh 3%, Apoferritin bind -17% and Mito fusion act -13%.
Screening Cc1cc(Cl)ccc1-c1nc(NC(C)C)nc2ccsc12 returned aSyn yeast inh inconclusive, CCT modulator -3, pAkt inh inactive and TDP-43 yeast inh 35µM*.
`COC(=O)C/C=C\[C@@H](C)[C@@H](/C=N\OCC[C@H]1C=C[C@H](OC(C)=O)[C@@H](COC(C)=O)O1)NS(=O)(=O)c1ccc(C)cc1` gave Apoferritin bind -5%[15.3 µM].
For COc1ccc([C@H]2CC(=O)C=C(c3cccc(C(F)(F)F)c3)C2)cc1 the results were aSyn yeast inh -5%, CCT modulator -2, pAkt inh inactive, TDP-43 yeast inh inconclusive and Mito fusion act inconclusive.
CCN(C(=O)COc1cc(=O)n(C)c2ccccc12)c1cccc(Cl)c1 was read as CCT modulator -55*, TDP-43 yeast inh -9%, Apoferritin bind -13% and Mito fusion act 12%.
Cc1n[nH]c(C)c1N=Nc1ccc(Br)cc1 was read as aSyn yeast inh -19%, CCT modulator -2, pAkt inh inactive, TDP-43 yeast inh 3.5µM*, Apoferritin bind inconclusive and Mito fusion act -10%.
For c1cc(-c2cnn3cc(-c4ccc(OCCN5CCCCC5)cc4)cnc23)ccn1 the results were Apoferritin bind 0%.
